# Results reported in PMC7862700, “An all-to-all approach to the identification of sequence-specific readers for epigenetic DNA modifications on cytosine”.
# How the values were obtained:
# Assay in all cases: DAPPL (digital affinity profiling via proximity ligation, sequencing); 10 mM Tris-HCl pH 7.5, 50 mM NaCl, 1 mM DTT, 4% glycerol, room temperature, 30 min; GST-TFs on glutathione beads, 16-mer random dsDNA library, 0.1% formaldehyde crosslink after washing; high values mean tight binding
# FEV = molecular target: T1, FEV (Homo sapiens, UniProt Q99581 1-238); details: protein: recombinant; tags: N-terminal GST; dsDNA, one strand shown
# T1 sequence: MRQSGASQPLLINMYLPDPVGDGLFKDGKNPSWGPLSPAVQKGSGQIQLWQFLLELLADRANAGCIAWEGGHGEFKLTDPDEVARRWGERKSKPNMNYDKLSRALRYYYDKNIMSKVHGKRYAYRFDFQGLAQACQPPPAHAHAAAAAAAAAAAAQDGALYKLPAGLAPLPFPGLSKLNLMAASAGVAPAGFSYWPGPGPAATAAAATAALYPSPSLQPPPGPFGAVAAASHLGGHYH
# Summary of the method: (§1)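 Each value of binding signal is a hexamer's read frequency for a factor divided by the same hexamer's frequency in the tag-only sample. Barcoded, bead-captured GST fusions of human transcription factors made in yeast were pooled with that sample and incubated with 200 nmole of a random double-stranded 16-mer DNA library in Tris/NaCl/DTT/glycerol buffer at room temperature for 30 min. Washing, 0.1% formaldehyde crosslinking, proximity ligation, PCR and Illumina NextSeq500 sequencing followed.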
# ETV5 = ETV5 (Homo sapiens, UniProt P41161 1-510); details: protein: recombinant; tags: N-terminal GST; dsDNA, one strand shown
# Summary of the method: as §1
# HSF1 = HSF1 (Homo sapiens, UniProt Q00613 1-529); details: protein: recombinant; tags: N-terminal GST; chain copies: 3; dsDNA, one strand shown
# Summary of the method: as §1
# SPIC = molecular target: T2, SPIC (Homo sapiens, UniProt Q8N5J4 1-248); details: protein: recombinant; tags: N-terminal GST; dsDNA, one strand shown
# T2 sequence: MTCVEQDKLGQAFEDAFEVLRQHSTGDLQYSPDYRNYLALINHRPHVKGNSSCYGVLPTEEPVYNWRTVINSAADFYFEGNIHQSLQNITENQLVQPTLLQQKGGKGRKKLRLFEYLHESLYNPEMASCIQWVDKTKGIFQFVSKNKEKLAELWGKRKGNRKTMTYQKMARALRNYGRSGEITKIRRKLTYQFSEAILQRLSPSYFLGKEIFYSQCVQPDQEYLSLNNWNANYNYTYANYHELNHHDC
# Summary of the method: as §1
# ELF4 = ELF4 (Homo sapiens, UniProt Q99607 1-663); details: protein: recombinant; tags: N-terminal GST; dsDNA, one strand shown
# Summary of the method: as §1
# ELK4 = molecular target: T3, ELK4 (Homo sapiens, UniProt P28324-2 1-405); details: protein: recombinant; tags: N-terminal GST; dsDNA, one strand shown
# T3 sequence: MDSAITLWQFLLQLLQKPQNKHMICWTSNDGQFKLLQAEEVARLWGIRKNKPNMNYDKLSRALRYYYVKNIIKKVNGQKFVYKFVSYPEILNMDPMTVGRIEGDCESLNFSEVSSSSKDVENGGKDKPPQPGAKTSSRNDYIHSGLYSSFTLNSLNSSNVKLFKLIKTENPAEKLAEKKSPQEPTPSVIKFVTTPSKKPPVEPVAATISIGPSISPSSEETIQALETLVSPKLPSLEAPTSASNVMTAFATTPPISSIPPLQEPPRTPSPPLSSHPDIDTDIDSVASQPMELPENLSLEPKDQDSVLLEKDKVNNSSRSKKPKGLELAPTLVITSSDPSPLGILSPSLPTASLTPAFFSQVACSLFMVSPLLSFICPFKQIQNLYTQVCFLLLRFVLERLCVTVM
# Summary of the method: as §1
# ETV2 = molecular target: T4, ETV2 (Homo sapiens, UniProt O00321 1-342); details: protein: recombinant; tags: N-terminal GST; dsDNA, one strand shown
# T4 sequence: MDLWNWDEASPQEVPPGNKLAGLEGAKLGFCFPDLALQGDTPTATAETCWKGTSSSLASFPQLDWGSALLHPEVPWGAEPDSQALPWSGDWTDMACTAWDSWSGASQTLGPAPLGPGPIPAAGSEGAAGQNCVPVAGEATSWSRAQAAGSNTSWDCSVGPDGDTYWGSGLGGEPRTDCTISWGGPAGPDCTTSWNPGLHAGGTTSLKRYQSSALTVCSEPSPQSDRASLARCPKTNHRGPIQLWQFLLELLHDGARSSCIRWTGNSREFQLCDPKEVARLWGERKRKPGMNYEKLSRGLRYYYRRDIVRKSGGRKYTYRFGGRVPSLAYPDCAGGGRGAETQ
# Summary of the method: as §1
# ELF3 = molecular target: T5, ELF3 (Homo sapiens, UniProt P78545 1-371); details: protein: recombinant; tags: N-terminal GST; dsDNA, one strand shown
# T5 sequence: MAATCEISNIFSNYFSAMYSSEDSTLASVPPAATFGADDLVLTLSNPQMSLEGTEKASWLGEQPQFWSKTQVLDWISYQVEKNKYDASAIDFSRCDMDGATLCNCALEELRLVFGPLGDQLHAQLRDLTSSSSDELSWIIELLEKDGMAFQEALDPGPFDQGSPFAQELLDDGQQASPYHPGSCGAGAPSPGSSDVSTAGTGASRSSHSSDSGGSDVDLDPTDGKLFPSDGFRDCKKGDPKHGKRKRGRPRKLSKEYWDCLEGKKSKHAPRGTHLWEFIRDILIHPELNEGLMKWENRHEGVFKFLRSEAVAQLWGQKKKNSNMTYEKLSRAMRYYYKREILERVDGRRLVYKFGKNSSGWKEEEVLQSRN
# Summary of the method: as §1
# CRX = CRX (Homo sapiens, UniProt O43186 1-299); details: protein: recombinant; tags: N-terminal GST; dsDNA, one strand shown
# Summary of the method: as §1
# ETV1 = ETV1 (Homo sapiens, UniProt P50549 1-477); details: protein: recombinant; tags: N-terminal GST; dsDNA, one strand shown
# Summary of the method: as §1
# Chain of ETV5 (P41161 whole entry): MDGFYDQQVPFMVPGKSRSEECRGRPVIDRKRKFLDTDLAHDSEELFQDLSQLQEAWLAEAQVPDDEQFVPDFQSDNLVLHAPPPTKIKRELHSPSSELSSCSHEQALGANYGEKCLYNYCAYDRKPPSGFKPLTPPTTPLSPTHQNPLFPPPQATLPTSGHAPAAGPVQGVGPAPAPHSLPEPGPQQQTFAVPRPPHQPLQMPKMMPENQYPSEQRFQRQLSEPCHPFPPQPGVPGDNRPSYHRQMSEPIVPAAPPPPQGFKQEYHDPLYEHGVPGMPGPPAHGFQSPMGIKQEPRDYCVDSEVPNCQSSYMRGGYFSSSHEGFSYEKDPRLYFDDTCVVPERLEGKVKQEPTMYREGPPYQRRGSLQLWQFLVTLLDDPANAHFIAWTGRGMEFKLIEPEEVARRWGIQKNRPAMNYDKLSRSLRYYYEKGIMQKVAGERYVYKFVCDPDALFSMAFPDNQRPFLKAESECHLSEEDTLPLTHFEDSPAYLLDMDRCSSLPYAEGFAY
# Chain of ELF4 (Q99607 whole entry): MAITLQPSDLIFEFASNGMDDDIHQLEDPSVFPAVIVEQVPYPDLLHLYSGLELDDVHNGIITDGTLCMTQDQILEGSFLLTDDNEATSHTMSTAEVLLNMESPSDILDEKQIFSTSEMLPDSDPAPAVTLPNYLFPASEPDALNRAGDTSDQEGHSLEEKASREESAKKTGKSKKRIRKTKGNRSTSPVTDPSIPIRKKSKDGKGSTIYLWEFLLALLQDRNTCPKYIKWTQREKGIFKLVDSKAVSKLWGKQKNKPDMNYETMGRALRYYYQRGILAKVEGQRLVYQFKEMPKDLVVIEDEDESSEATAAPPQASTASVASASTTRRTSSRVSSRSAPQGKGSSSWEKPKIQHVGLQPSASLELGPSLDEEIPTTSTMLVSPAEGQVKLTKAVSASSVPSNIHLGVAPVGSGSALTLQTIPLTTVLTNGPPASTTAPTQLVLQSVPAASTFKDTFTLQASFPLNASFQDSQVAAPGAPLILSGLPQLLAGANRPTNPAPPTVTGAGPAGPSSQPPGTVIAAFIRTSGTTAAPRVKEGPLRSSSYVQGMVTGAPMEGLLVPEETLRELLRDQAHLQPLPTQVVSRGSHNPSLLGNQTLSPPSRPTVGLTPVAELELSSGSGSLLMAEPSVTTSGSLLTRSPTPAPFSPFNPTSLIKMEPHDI
# Chain of ETV1 (P50549 whole entry): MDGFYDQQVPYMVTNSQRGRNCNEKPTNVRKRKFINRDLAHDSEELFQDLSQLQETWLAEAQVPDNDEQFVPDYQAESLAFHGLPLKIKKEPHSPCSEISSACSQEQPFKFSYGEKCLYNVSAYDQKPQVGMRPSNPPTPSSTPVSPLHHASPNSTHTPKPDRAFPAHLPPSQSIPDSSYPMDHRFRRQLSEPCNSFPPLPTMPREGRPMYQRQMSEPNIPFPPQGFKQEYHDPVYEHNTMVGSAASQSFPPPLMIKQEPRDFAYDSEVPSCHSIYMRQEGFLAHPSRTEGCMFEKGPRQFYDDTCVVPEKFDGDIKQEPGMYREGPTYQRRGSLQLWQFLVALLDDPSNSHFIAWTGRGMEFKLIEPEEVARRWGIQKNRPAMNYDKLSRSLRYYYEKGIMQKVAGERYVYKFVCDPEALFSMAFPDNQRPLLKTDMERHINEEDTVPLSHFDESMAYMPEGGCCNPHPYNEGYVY
# Chain of CRX (O43186 whole entry): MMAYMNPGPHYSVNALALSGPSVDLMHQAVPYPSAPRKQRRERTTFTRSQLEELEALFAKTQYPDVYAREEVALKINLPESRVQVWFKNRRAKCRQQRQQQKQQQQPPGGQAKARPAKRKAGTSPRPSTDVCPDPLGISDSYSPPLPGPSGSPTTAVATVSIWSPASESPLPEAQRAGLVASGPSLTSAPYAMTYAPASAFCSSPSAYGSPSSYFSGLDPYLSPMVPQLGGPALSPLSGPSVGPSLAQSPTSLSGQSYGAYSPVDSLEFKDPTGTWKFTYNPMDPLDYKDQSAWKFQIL
# Chain of HSF1 (Q00613 whole entry): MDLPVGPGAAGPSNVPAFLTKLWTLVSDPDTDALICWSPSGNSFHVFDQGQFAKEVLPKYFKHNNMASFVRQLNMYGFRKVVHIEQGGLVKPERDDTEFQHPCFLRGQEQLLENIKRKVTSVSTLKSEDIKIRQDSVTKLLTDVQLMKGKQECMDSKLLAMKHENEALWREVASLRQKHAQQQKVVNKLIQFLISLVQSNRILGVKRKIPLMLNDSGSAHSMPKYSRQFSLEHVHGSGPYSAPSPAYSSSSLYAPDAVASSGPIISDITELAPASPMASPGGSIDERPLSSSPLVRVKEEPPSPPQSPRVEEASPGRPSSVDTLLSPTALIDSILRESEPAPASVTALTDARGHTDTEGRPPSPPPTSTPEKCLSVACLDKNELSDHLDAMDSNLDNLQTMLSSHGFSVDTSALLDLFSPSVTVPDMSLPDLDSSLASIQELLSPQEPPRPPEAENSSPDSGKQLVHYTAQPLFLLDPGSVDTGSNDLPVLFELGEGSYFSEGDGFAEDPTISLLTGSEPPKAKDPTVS
sequence,measurement,setting,value
TCGCTT,binding signal,FEV,"1.2 fold enrichment (6-mer frequency, TF over GST control)"
same,binding signal,ETV5,"1.38 fold enrichment (6-mer frequency, TF over GST control)"
same,binding signal,HSF1,"1.11 fold enrichment (6-mer frequency, TF over GST control)"
same,binding signal,SPIC,"1.08 fold enrichment (6-mer frequency, TF over GST control)"
same,binding signal,ELF4,"1.24 fold enrichment (6-mer frequency, TF over GST control)"
same,binding signal,ELK4,"1.21 fold enrichment (6-mer frequency, TF over GST control)"
same,binding signal,ETV2,"1.05 fold enrichment (6-mer frequency, TF over GST control)"
same,binding signal,ELF3,"1.18 fold enrichment (6-mer frequency, TF over GST control)"
same,binding signal,CRX,"1.15 fold enrichment (6-mer frequency, TF over GST control)"
same,binding signal,ETV1,"1.24 fold enrichment (6-mer frequency, TF over GST control)"
